Measurements from PubChem BioAssay (NCI).
Compounds without any hit were thinned out: in the full panel of roughly 79,000, 15% have a hit. A number with no mark means an inactive call. The source made the active and inactive calls. Cut-off read from the data, not from the text of the source: active = growth inhibition above about 70%; inactive = the rest.

Experiments:
[1] = NCI Yeast Anticancer Drug Screen. Data for the rad52 strain (AID 147);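 note: 0% = growth of vehicle-treated control cultures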; conditions: S. cerevisiae rad52 mutant growth inhibition, active compounds read high
In short: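 Vehicle-treated cultures served as the reference for growth inhibition of compound-exposed yeast bearing a DNA repair mutation.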

[2] = NCI Yeast Anticancer Drug Screen. Data for the wt1 strain (AID 149);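 note: 0% = growth of vehicle-treated wt1 cultures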; conditions: S. cerevisiae wt1 strain (SPY 50644) growth inhibition, active compounds read high
In short: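 Vehicle-normalised growth inhibition; strain wt1; compound exposure.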

[3] = NCI Yeast Anticancer Drug Screen. Data for the rad50EPP+ strain (AID 151);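 note: 0% = growth of vehicle-treated control cultures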; conditions: S. cerevisiae rad50 mutant strain, active compounds read high
In short: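 In this screen, rad50EPP+ yeast were exposed to compounds. Growth inhibition was scored against vehicle-treated controls.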

[4] = NCI Yeast Anticancer Drug Screen. Data for the mgt1 strain (AID 153); conditions: S. cerevisiae mgt1 mutant growth inhibition, active compounds read high
In short: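 mgt1 strain exposed; growth vs vehicle control recorded as inhibition.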

[5] = NCI Yeast Anticancer Drug Screen. Data for the rad50 strain (AID 155);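 note: 0% = growth of vehicle-only cultures of the same strain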; conditions: S. cerevisiae rad50 strain growth inhibition, active compounds read high
In short: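 A DNA repair-deficient yeast mutant serves as the test organism; compound-induced growth inhibition is calculated against vehicle-treated cells.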

[6] = NCI Yeast Anticancer Drug Screen. Data for the mec2-1 strain (AID 157); conditions: S. cerevisiae mec2-1 strain, active compounds read high
In short: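 Vehicle-treated cultures served as reference for growth inhibition of compound-exposed mec2-1 yeast.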

[7] = NCI Yeast Anticancer Drug Screen. Data for the sgs1 mgt1 strain (AID 161);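 note: 0% = growth of cultures given vehicle only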; conditions: S. cerevisiae sgs1 mgt1 strain, active compounds read high
In short: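 Read-out: growth inhibition vs vehicle controls. Cells: mutant yeast strain deficient in DNA damage repair.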

[8] = NCI Yeast Anticancer Drug Screen. Data for the CLN2oe strain (AID 163);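 note: 0% = growth of vehicle-only control cultures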; conditions: S. cerevisiae CLN2oe strain, active compounds read high
In short: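 Inhibition relative to vehicle-treated yeast is reported. Cells: strain with genetic alteration in cell-cycle control, grown with compound.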

[9] = NCI Yeast Anticancer Drug Screen. Data for the cln2 rad14 strain (AID 165);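 note: 0% = growth equal to vehicle treated cultures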; conditions: S. cerevisiae cln2 rad14 strain, active compounds read high
In short: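 Each compound was tested on cln2 rad14 yeast. Inhibition of growth was calculated against vehicle-exposed controls.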

[10] = NCI Yeast Anticancer Drug Screen. Data for the bub3 strain (AID 167); conditions: S. cerevisiae bub3 mutant strain, active compounds read high
In short: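 Inhibition values come from growth of compound-treated mutant yeast normalised to vehicle-treated controls.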

[11] = NCI Yeast Anticancer Drug Screen. Data for the wt2 strain (AID 169);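 note: 0% = growth of vehicle-treated yeast cultures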; conditions: S. cerevisiae wt2 strain growth inhibition, active compounds read high
In short: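 Inhibition of yeast growth was determined after compound treatment, normalised to controls receiving only vehicle.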

[12] = NCI Yeast Anticancer Drug Screen. Data for the mlh1 strain (AID 171);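 note: 0% = growth of vehicle-treated control cultures of the same strain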; conditions: S. cerevisiae mlh1 strain growth inhibition, active compounds read high
In short: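 Vehicle-normalised growth inhibition of a repair- or checkpoint-altered yeast strain following compound treatment.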

[13] = NCI Yeast Anticancer Drug Screen. Data for the sgs1 strain (AID 173);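 note: 0% = growth of vehicle-only control cultures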; conditions: S. cerevisiae sgs1 mutant, active compounds read high
In short: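 Screen format: yeast with repair or checkpoint alterations, compound exposure, growth read relative to vehicle.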

[14] = NCI Yeast Anticancer Drug Screen. Data for the mlh1 rad18 strain (AID 175); conditions: S. cerevisiae mlh1 rad18 strain growth inhibition, active compounds read high
In short: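 Vehicle-treated cultures served as the reference for growth inhibition in a yeast strain carrying DNA damage repair alterations exposed to each compound.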

[15] = NCI Yeast Anticancer Drug Screen. Data for the rad18 strain (AID 177); conditions: S. cerevisiae rad18 mutant growth inhibition, active compounds read high
In short: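 Test articles were incubated with altered yeast defective in DNA damage repair. Results are given as inhibition of growth versus vehicle.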

[16] = at 5.0 µM (retest, dose inferred, filed as 0.5)
[17] = at 50.0 µM (retest, dose inferred, filed as 5.0)

CSC(=S)N/N=C/c1ccccc1
growth inhibition ([1]; at 1.2 µM): 10% | growth inhibition ([1]; at 3.7 µM): 20% | growth inhibition ([1]; at 11.0 µM): 53% | growth inhibition ([1]; at 33.0 µM): 67% | growth inhibition ([1]; at 100.0 µM): 67% | growth inhibition ([2]; at 1.2 µM): 4% | growth inhibition ([2]; at 3.7 µM): 11% | growth inhibition ([2]; at 11.0 µM): 29% | growth inhibition ([2]; at 33.0 µM): 48% | growth inhibition ([2]; at 100.0 µM): 43% | growth inhibition ([3]; at 1.2 µM): -1% | growth inhibition ([3]; at 3.7 µM): 2% | growth inhibition ([3]; at 11.0 µM): 16% | growth inhibition ([3]; at 33.0 µM): 60% | growth inhibition ([3]; at 100.0 µM): 75% (active) | growth inhibition ([4]; at 1.2 µM): 3% | growth inhibition ([4]; at 3.7 µM): 2% | growth inhibition ([4]; at 11.0 µM): 22% | growth inhibition ([4]; at 33.0 µM): 27% | growth inhibition ([4]; at 100.0 µM): 39% | growth inhibition ([5]; at 1.2 µM): 28% | growth inhibition ([5]; at 3.7 µM): 57% | growth inhibition [5, 16]: 38% | growth inhibition ([5]; at 11.0 µM): 82% (active) | growth inhibition ([5]; at 33.0 µM): 83% (active) | growth inhibition [5, 17]: 86% (active) | growth inhibition ([5]; at 50.0 µM): 94.6% (active) | growth inhibition ([5]; at 100.0 µM): 82% (active) | growth inhibition ([6]; at 1.2 µM): 5% | growth inhibition ([6]; at 3.7 µM): 13% | growth inhibition [6, 16]: 48% | growth inhibition ([6]; at 11.0 µM): 10% | growth inhibition ([6]; at 33.0 µM): 20% | growth inhibition [6, 17]: 76% (active) | growth inhibition ([6]; at 50.0 µM): 75.8% (active) | growth inhibition ([6]; at 100.0 µM): 23% | growth inhibition [7, 16]: 26% | growth inhibition [7, 17]: 87% (active) | growth inhibition ([7]; at 50.0 µM): 75.2% (active) | growth inhibition ([8]; at 1.2 µM): -3% | growth inhibition ([8]; at 3.7 µM): 3% | growth inhibition ([8]; at 11.0 µM): 14% | growth inhibition ([8]; at 33.0 µM): 22% | growth inhibition ([8]; at 100.0 µM): 17% | growth inhibition [9, 16]: 16% | growth inhibition [9, 17]: 21% | growth inhibition ([9]; at 50.0 µM): 49.3% | growth inhibition ([10]; at 1.2 µM): 32% | growth inhibition ([10]; at 3.7 µM): 28% | growth inhibition [10, 16]: 46% | growth inhibition ([10]; at 11.0 µM): 59% | growth inhibition ([10]; at 33.0 µM): 60% | growth inhibition [10, 17]: 82% (active) | growth inhibition ([10]; at 50.0 µM): 90% (active) | growth inhibition ([10]; at 100.0 µM): 59% | growth inhibition ([11]; at 1.2 µM): -2% | growth inhibition ([11]; at 3.7 µM): 2% | growth inhibition ([11]; at 11.0 µM): 16% | growth inhibition ([11]; at 33.0 µM): 28% | growth inhibition ([11]; at 100.0 µM): 37% | growth inhibition ([12]; at 1.2 µM): 1% | growth inhibition ([12]; at 3.7 µM): 3% | growth inhibition ([12]; at 11.0 µM): 25% | growth inhibition ([12]; at 33.0 µM): 26% | growth inhibition ([12]; at 100.0 µM): 37% | growth inhibition ([13]; at 1.2 µM): 0% | growth inhibition ([13]; at 3.7 µM): 5% | growth inhibition ([13]; at 11.0 µM): 21% | growth inhibition ([13]; at 33.0 µM): 44% | growth inhibition ([13]; at 100.0 µM): 55% | growth inhibition [14, 16]: 48% | growth inhibition [14, 17]: 85% (active) | growth inhibition ([14]; at 50.0 µM): 89.5% (active) | growth inhibition ([15]; at 1.2 µM): 23% | growth inhibition ([15]; at 3.7 µM): 55% | growth inhibition ([15]; at 11.0 µM): 86% (active) | growth inhibition ([15]; at 33.0 µM): 86% (active) | growth inhibition ([15]; at 100.0 µM): 81% (active)
